Source: PubChem BioAssay
A549 tox: Nrf2 qHTS screen for inhibitors: counterscreen for cytotoxicity | A549 ARE-Fluc cells, CellTiter-Fluor viability, 18-24 h | Potency, µM (top dose mostly 46 µM), without a hit: top-dose activity change, negative = cytotoxicity, usual class: inhibitors | actives 0.16% (n = 390,000); also: potency is read from the fitted curve at half-maximal effect
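A549 ARE-Fluc cells in 5% FBS OPTI-MEM, 5000 cells/well, rested 2 h then exposed to compounds in concentration-response for 18-24 h at 37 °C. Viability by CellTiter-Fluor fluorescence (Ex 405/Em 525) after 30 min; luciferase luminescence (BugLite, 15 min, RT) read afterwards.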
Nrf2 inh: Nrf2 qHTS screen for inhibitors; Potency, µM (titrated, usually from 46 µM), without a hit: at the highest dose activity change, negative = inhibition, hits mostly inhibitors; A549 ARE-Fluc reporter, luciferase luminescence, 18-24 h; actives 2.1% (n = 360,000); also: potency is read from the fitted curve at half-maximal effect; nearly all actives have a fitted effect of over 60% in size
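Cells were seeded and rested 2 h, then exposed to compounds for 18-24 h. CellTiter-Fluor was read first as a viability measure. BugLite was added 15 min before the final luminescent read of ARE-luciferase activity in A549 cells.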
Giardia kill: Small Molecules that selectively kill Giardia lamblia: qHTS. Giardia lamblia trophozoite viability. activity change, % at 7.66 µM, hits read low. actives 0.15% (n = 340,000). AID 540267, 2011; in the data active = activity change below about -80%; inconclusive = between about -30% and that limit;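 also: parasites exposed to compound for two days anaerobically before the ATP read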
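Luminescent ATP signal served as the viability read-out, measured 15-30 min after adding ATP detection reagent to trophozoites that had been incubated with compounds for 48 hrs at 37 deg C anaerobically at 100 cells/well.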
KB-V1 MDR tox: qHTS assay for MDR1-selective chemotherapeutics: Primary screen using the drug-selected MDR subline cells KB-V1; KB-V1 MDR cells viability, CellTiter-Glo, 72 h; AID 1347076, 2019; Potency, µM (highest dose often 46.1 µM), most hits filed as cytotoxic; actives 3.4% (n = 400,000); also: potency is read from the fitted curve at half-maximal effect; nearly all actives have a fitted effect of over 60% in size
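KB-V1, DMEM (no phenol red) + 10% FBS; cpd pin-transferred, titration series; 72 h, 37 degrees C; CellTiter-Glo, luminescence. Data normalized, curve-fit.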
PI4K2A inh: qHTS for small molecular inhibitors of PI4K2A | purified PI4K2A, ADP-Glo luminescence, 1 h; hits give low values | activity change, negative = inhibition, % at 76.9 µM | actives 0.13% (n = 420,000); in the data active = activity change below about -50%; inconclusive = mostly about -30% to -49%;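 also: -100% = wells without enzyme as full effect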
Target sequence (Q9BTU6 whole entry, looked up): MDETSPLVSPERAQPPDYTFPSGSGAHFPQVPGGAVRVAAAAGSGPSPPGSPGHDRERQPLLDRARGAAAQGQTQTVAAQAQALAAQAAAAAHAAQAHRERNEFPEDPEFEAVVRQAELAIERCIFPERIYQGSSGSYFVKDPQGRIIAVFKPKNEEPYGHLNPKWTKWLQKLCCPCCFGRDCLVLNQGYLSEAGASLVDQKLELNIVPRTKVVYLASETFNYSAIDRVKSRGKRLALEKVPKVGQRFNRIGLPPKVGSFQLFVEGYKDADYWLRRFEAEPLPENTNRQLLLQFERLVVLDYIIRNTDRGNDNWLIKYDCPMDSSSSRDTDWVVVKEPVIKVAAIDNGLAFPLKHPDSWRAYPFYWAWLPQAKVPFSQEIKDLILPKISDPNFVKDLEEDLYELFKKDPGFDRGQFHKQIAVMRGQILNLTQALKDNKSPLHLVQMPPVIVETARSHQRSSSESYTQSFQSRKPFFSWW
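Compounds are screened against recombinant PI4K2A using PI as substrate and ATP, the latter dispensed at 300 microM. Reactions run one hour at ambient temperature before ADP-Glo detection; full inhibition defined by wells lacking enzyme.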
KB-3-1 cytotox: qHTS assay for MDR1-selective chemotherapeutics: Primary screen using the parental adenocarcinoma cell KB-3-1; AID 1347075, 2019; actives 1.4% (n = 400,000); Potency, µM (titrated, usually from 46.1 µM), hits mostly cytotoxic; KB-3-1 viability, CellTiter-Glo ATP luminescence, 72 h; also: potency is read from the fitted curve at half-maximal effect; nearly all actives have a fitted effect of over 60% in size
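Viability of parental KB-3-1 cells, measured by CellTiter-Glo luminescence, followed a 72 h incubation at 37 °C with pinned compounds in phenol-red-free DMEM containing 10% FBS.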
An asterisk follows results filed as active. An excerpt weighted towards active compounds, which were near 5.7% of everything screened. Unless noted, calls follow the shape of the dose curve; as a rule, active = well fitted curve in the direction sought with a large enough effect; inconclusive = small, poorly fitted or top-dose-only effect, or another doubt; inactive = no such curve, though single readings can be large; an effect the other way counts as inactive or inconclusive. Unless noted, % is scaled to controls: 0 for no effect and ±100 for the full control effect.

What do the screens show for `CN(c1ccc(F)cc1)S(=O)(=O)N1CCCC(C(=O)NCCc2ccccc2)C1` (centres undefined)?
A549 tox: -0.8%; Nrf2 inh: -1.1%; KB-V1 MDR tox: inactive; PI4K2A inh: -1.5; KB-3-1 cytotox: inactive

What do the screens show for `COCCNc1nc(NCc2cccs2)nc2ccsc12`?
KB-V1 MDR tox: inactive; PI4K2A inh: -2.7; KB-3-1 cytotox: inactive

Results for Cc1ccc(-c2nc(CS(=O)(=O)CC(=O)N3CCCCCC3)c(C)o2)cc1 ?
A549 tox: -1.4%; Nrf2 inh: inconclusive; Giardia kill: 1.3; KB-V1 MDR tox: inactive; PI4K2A inh: -2.8; KB-3-1 cytotox: inactive

How did COc1cc(CNn2cn[nH]c2=S)cc(Br)c1OCc1ccccc1F do in these assays?
A549 tox: 2.0%; Nrf2 inh: -7.3%; Giardia kill: 0.0; KB-V1 MDR tox: inactive; PI4K2A inh: -4.6; KB-3-1 cytotox: inactive

Results for CCOC(=O)C1Nc2ccc(C(F)(F)F)cc2C2c3ccccc3CC12 (centres undefined) ?
A549 tox: inconclusive; Nrf2 inh: inconclusive; Giardia kill: -27.6; KB-V1 MDR tox: 18.4µM*; PI4K2A inh: -1.4; KB-3-1 cytotox: 16.4µM*

What do the screens show for `Cn1c(COc2ccccc2)nnc1SCc1nc2ccccc2[nH]1`?
A549 tox: 0.5%; Nrf2 inh: inconclusive; Giardia kill: -25.7; KB-V1 MDR tox: inconclusive; PI4K2A inh: 5.8; KB-3-1 cytotox: inactive

How did O=C(Cn1cc(SCc2ccc(F)cc2)c2ccccc21)N1CCCCC1 do in these assays?
A549 tox: -14.3%; Nrf2 inh: 1.9%; PI4K2A inh: 1.2

How did O=C(c1cccc(F)c1)N1CCC(c2c[nH]c3ccccc23)(c2c[nH]c3ccccc23)CC1 do in these assays?
A549 tox: -0.7%; Nrf2 inh: 19.8%; KB-V1 MDR tox: inactive; PI4K2A inh: -9.0; KB-3-1 cytotox: inactive

How did Cc1ccc(OCc2cc(C(=O)NC3CCc4ccccc43)no2)cn1 (centres undefined) do in these assays?
A549 tox: 1.1%; Nrf2 inh: 13µM*; Giardia kill: 2.2; KB-V1 MDR tox: inactive; PI4K2A inh: -1.9; KB-3-1 cytotox: inactive

What do the screens show for `COc1ccc(C(NCC(=O)NC(C)c2ccc(Cl)cc2)c2ccccc2)cc1` (centres undefined)?
A549 tox: inconclusive; Nrf2 inh: 14.6µM*; Giardia kill: -14.7; KB-V1 MDR tox: inactive; PI4K2A inh: -1.5; KB-3-1 cytotox: inactive

Results for COc1ccc(C(C(=O)NC2CCCCC2)N(C(=O)CCl)c2ccc(C)cc2)cc1 (centres undefined) ?
A549 tox: -13.4%; Nrf2 inh: inconclusive; Giardia kill: 12.2; KB-V1 MDR tox: inconclusive; PI4K2A inh: 12.7; KB-3-1 cytotox: inconclusive

How did COc1ccc(CN2CN3Cc4ccc(C)cc4C3CS2(=O)=O)cc1 (centres undefined) do in these assays?
PI4K2A inh: -0.7

What do the screens show for `COc1ccc(-c2c(C#N)c(SCC(=O)Nc3ccc(C)cc3)nc(C)c2C(=O)Nc2ccccc2)cc1`?
A549 tox: -1.1%; Nrf2 inh: 6.4%; KB-V1 MDR tox: inactive; PI4K2A inh: 0.8; KB-3-1 cytotox: inactive

Results for CC1CCN(Cc2c(C(=O)N/N=C/c3ccc(C(F)(F)F)cc3)nnn2-c2nonc2N)CC1 ?
A549 tox: inconclusive; Nrf2 inh: 25.9µM*; Giardia kill: 1.3; KB-V1 MDR tox: inactive; PI4K2A inh: -2.7; KB-3-1 cytotox: inactive

Results for CCCCOc1ccc(OCCSc2nc3ccccc3n2CC(=O)O)cc1 ?
A549 tox: -5.7%; Nrf2 inh: inconclusive; Giardia kill: 7.9; KB-V1 MDR tox: inactive; PI4K2A inh: 2.1; KB-3-1 cytotox: inactive

How did O=C(Nc1ccc([N+](=O)[O-])cc1Cl)c1cc(Cl)ccc1O do in these assays?
A549 tox: -9.8%; Nrf2 inh: -11.2%; Giardia kill: inconclusive; KB-V1 MDR tox: 1.03µM*; PI4K2A inh: 2.2; KB-3-1 cytotox: 1.16µM*

How did OCCC1CN(Cc2nc(-c3ccccc3)cs2)CCN1Cc1ccc(F)cc1 (centres undefined) do in these assays?
A549 tox: -3.0%; Nrf2 inh: 21.0%; Giardia kill: 6.2; KB-V1 MDR tox: 9.2µM*; PI4K2A inh: 3.4; KB-3-1 cytotox: inconclusive

Results for O=C(COc1ccccc1C(=O)Nc1ccccc1)c1ccc(Br)cc1 ?
A549 tox: inconclusive; Nrf2 inh: 20.6µM*; Giardia kill: -1.3; KB-V1 MDR tox: inconclusive; PI4K2A inh: 4.0; KB-3-1 cytotox: inactive

Results for Cc1ccc(C2(C)NC(=O)N(CC(=O)c3ccc(Cl)s3)C2=O)cc1 (centres undefined) ?
A549 tox: -7.3%; Nrf2 inh: 2.7%; Giardia kill: 0.6; KB-V1 MDR tox: 20.6µM*; PI4K2A inh: -1.1; KB-3-1 cytotox: inactive

Results for CCCN1C2CCCC1CC(NC(=S)NCCCOCC)C2 (centres undefined) ?
A549 tox: 4.3%; Nrf2 inh: 1.4%; Giardia kill: 9.0; KB-V1 MDR tox: 8.2µM*; PI4K2A inh: 5.3; KB-3-1 cytotox: inactive

How did O=C(Nc1cc(-c2nc3ncccc3o2)ccc1Cl)c1ccc([N+](=O)[O-])o1 do in these assays?
A549 tox: 1.5%; Nrf2 inh: inconclusive; Giardia kill: -82.8*; KB-V1 MDR tox: inconclusive; PI4K2A inh: -2.9; KB-3-1 cytotox: 3.66µM*

Results for COc1ccc(C)c(-n2c(=O)n(Cc3ccccc3)c(=O)c3[nH]cnc32)c1 ?
A549 tox: 3.7%; Nrf2 inh: 8.1%; Giardia kill: 5.3; KB-V1 MDR tox: inactive; PI4K2A inh: -2.0; KB-3-1 cytotox: inactive

What do the screens show for `Cc1ccccc1-n1nc(CSc2nc3ccccc3[nH]2)c(-c2ccccc2)c1N`?
A549 tox: -27.3%; Nrf2 inh: 23.1µM*; Giardia kill: 7.9; KB-V1 MDR tox: 18.4µM*; PI4K2A inh: -3.6; KB-3-1 cytotox: inconclusive

Results for CCn1cc(S(=O)(=O)N2CCc3ccccc3C2)cn1 ?
A549 tox: 17.2%; Nrf2 inh: -8.8%; Giardia kill: -3.6; KB-V1 MDR tox: inactive; PI4K2A inh: -0.2; KB-3-1 cytotox: inactive

What do the screens show for `Cc1ccc(Cl)cc1N(C)C(=O)c1sc2nc3n(c(=O)c2c1C)CCCC3`?
A549 tox: 5.9%; Nrf2 inh: -5.8%; KB-V1 MDR tox: inactive; PI4K2A inh: -5.8; KB-3-1 cytotox: inactive

How did CCCn1cc(S(=O)(=O)c2ccc(C)cc2)c(=O)c2cc(OC)ccc21 do in these assays?
A549 tox: 22.1%; Nrf2 inh: -18.4%; Giardia kill: 32.1; KB-V1 MDR tox: inactive; PI4K2A inh: -22.0; KB-3-1 cytotox: inactive

What do the screens show for `CCOC(=O)/C=C1\SCC(=O)N1CC(=O)NC(c1ccccc1)c1ccccc1`?
A549 tox: -6.7%; Nrf2 inh: -1.1%; Giardia kill: 14.3; KB-V1 MDR tox: 6.51µM*; PI4K2A inh: -3.5; KB-3-1 cytotox: inactive
